The source made the active and inactive calls. Calls come from the whole dose curve; as a rule, active = well fitted inhibition curve with a large enough effect; inactive = flat fitted curve, though single readings scatter.
Each compound was assayed against Dual specificity protein kinase CLK1 (Homo sapiens) (UniProt P49759) (assay: Reaction Biology data for inhibitors of CLK1: Probe SAR). Settings: Reaction Biology CLK1 kinase assay, 10 uM ATP; series mostly up to 10 µM.
Dual specificity protein kinase CLK1 (Homo sapiens), sequence (P49759 whole entry, looked up, canonical isoform): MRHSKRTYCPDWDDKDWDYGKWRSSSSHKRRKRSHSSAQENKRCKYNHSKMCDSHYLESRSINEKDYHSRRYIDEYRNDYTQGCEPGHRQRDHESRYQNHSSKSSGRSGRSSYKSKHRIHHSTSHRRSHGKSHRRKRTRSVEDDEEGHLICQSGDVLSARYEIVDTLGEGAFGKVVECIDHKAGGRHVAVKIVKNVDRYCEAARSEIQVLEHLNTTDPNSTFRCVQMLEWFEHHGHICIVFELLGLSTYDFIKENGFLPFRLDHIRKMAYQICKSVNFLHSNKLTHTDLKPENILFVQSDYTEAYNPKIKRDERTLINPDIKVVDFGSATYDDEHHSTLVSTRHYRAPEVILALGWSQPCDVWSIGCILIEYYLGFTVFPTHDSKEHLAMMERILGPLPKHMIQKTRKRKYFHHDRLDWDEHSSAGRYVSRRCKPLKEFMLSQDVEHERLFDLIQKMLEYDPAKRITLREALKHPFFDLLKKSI
Excerpt: Alternative splicing of pre-mRNAs plays a major role in the regulation of eukaryotic gene expression. Alternative splicing is now thought to be one of the primary reasons for the complexity of higher organisms leading to an average of three protein isoforms per gene. Aberrant splicing can lead to a number of diseases and is known to play a role in rare genetic diseases such as progeria syndrome. Hutchinson-Gilford Progeria Syndrome (HGPS) is a pediatric premature aging disease caused by a spontaneous mutation in the lamin A/C (LMNA) gene due to a single point mutation in the lamin A gene effecting 1 in 4 million people. To identify both specific splicing modulators of the lamin A gene as well as general splicing modulators, a cell-based HTS assay was developed using a minigene reporter system (AIDs, 1459 & 1487). […] This AID summarizes the characterization of lead compounds in Clk1. NIH Molecular Libraries Probe Production Centers Network [MLPCN] NIH Chemical Genomics Center [NCGC] MLPCN Grant: MH084827 Assay Submitter (PI): Tom Misteli
Compound IC50s were determined at Reaction Biology (http://www.reactionbiology.com) with ten concentration points starting at 10 uM in the assay using a 3-fold dilution series. The control compound staurosporine was also tested in the 10-dose IC50 mode with the same 3-fold serial dilution, again starting at 10 uM. All kinase reactions were performed using 10 uM ATP in the assay. 100% activity was taken from kinase reactions with DMSO alone (the vehicle used for compound stock solutions).
With `c1cncc(CNc2ccnc(-c3ccc4cn[nH]c4c3)n2)c1` the Potency was 1600 nM (active).
In the case of `COc1cccc(-c2ccnc(NCc3ccc(Cl)c(Cl)c3)n2)c1`, the Potency was 5460 nM (active).
For `Brc1ccc(CNc2nccc(-c3ccc4c(c3)OCO4)n2)cc1Br`, the Potency was 24.1 nM (active).
With `Clc1ccc(CNc2ccnc(-c3ccc4[nH]ncc4c3)n2)cc1Cl` the Potency was 1780 nM (active).
With `Clc1ccc(CNc2nccc(-c3ccc4c(c3)OCCO4)n2)cc1Cl` the Potency was 15.8 nM (active).
`c1cncc(CNc2ccnc(-c3ccc4[nH]ncc4c3)n2)c1` was tested, and the Potency was 964 nM (active).
`c1cncc(CNc2ncncc2-c2ccc3c(c2)OCO3)c1` was tested, and the Potency was 4800 nM (active).
With `Clc1cc(Cl)cc(CNc2ncncc2-c2ccc3c(c2)OCO3)c1` the Potency was 68.4 nM (active).
With `Clc1ccc(CNc2nccc(-c3ccc4c(c3)OCO4)n2)cc1Cl` the Potency was 8.3 nM (active).
For `FC(F)(F)c1cccc(Nc2nccc(-c3ccc4c(c3)OCO4)n2)c1`, the Potency was 33.6 nM (active).
With `Brc1cc(Br)cc(CNc2nccc(-c3ccc4c(c3)OCO4)n2)c1` the Potency was 13 nM (active).
In the case of `Clc1ccc(CNc2ncncc2-c2ccc3c(c2)OCO3)cc1`, the Potency was 2370 nM (active).
`FC(F)(F)c1cc(Br)cc(Nc2nccc(-c3ccc4c(c3)OCO4)n2)c1` was tested, and the Potency was 102 nM (active).
With `c1cncc(CNc2nccc(-c3ccc4c(c3)OCO4)n2)c1` the Potency was 11.3 nM (active).
In the case of `Clc1ccc(CNc2nccc(-c3ccc4cn[nH]c4c3)n2)cc1Cl`, the Potency was 183 nM (active).
For `Clc1ccc(CNc2ncncc2-c2ccc3c(c2)OCO3)cc1Cl`, the Potency was 626 nM (active).
In the case of `Cc1nc(CN(C)c2ncnc3ccc(-c4ccc5c(c4)OCO5)cc23)cs1`, the Potency was 9.3 nM (active).
In the case of `Clc1cc(Cl)cc(CNc2nccc(-c3ccc4c(c3)OCO4)n2)c1`, the Potency was 1.9 nM (active).
In the case of `Clc1ccc(CNc2nccc(-c3ccc4[nH]ncc4c3)n2)cc1Cl`, the Potency was 41.5 nM (active).
In the case of `c1cc(-c2ccc3c(c2)OCO3)nc(Nc2ccc3c(c2)OCO3)n1`, the Potency was 180 nM (active).
In the case of `Cc1nc(CN(C)c2ncnc3ccc(-c4ccc5[nH]ncc5c4)cc23)cs1`, the Potency was 47.5 nM (active).
In the case of `Clc1ccc(Nc2nccc(-c3ccc4c(c3)OCO4)n2)cc1`, the Potency was 1260 nM (active).
For `COc1ccc(-c2ccnc(NCc3ccc(Cl)c(Cl)c3)n2)cc1OC`, the Potency was “inactive”.
In the case of `Clc1ccc(CNc2ccnc(-c3ccc4c(c3)OCO4)n2)cc1Cl`, the Potency was “inactive”.
With `Cc1c(-c2ccnc(NCc3cccnc3)n2)sc(=O)n1C` the Potency was 44.9 nM (active).
`c1nc(NCC2CCCO2)c2cc(-c3ccc4c(c3)OCO4)ccc2n1` (stereo not drawn) was tested, and the Potency was 52.8 nM (active).
`Cc1c(-c2ccnc(NCc3ccc(Cl)cc3)n2)sc(=O)n1C` was tested, and the Potency was 74.8 nM (active).
For `COc1cccc(-c2ccnc(NCc3ccc(Cl)cc3)n2)c1`, the Potency was “inactive”.
`c1cncc(CNc2nccc(-c3ccc4[nH]ncc4c3)n2)c1` was tested, and the Potency was 72.8 nM (active).
For `Cc1nc(CNc2ncnc3ccc(-c4ccc5c(c4)OCO5)cc23)cs1`, the Potency was 30.4 nM (active).
`COc1ccc(-c2ccnc(NCc3ccc(Cl)c(Cl)c3)n2)cc1` was tested, and the Potency was 76.5 nM (active).
`COc1ccc(-c2ccnc(NCc3ccc(Cl)cc3)n2)cc1` was tested, and the Potency was 277 nM (active).
For `O=[N+]([O-])c1cc(Nc2nccc(-c3ccc4c(c3)OCO4)n2)cc(C(F)(F)F)c1`, the Potency was 32.3 nM (active).

Source: PubChem BioAssay AID624047 (National Center for Advancing Translational Sciences (NCATS), 2012)
